Screens as filed in PubChem.
MRP resist rev = MRP-mediated drug resistance reversal | H69AR cells + 2 uM doxorubicin, CellTiter-Glo, 72 h | differential viability (reversal), % at 10 µM | 0.04% of 85,000 active | AID 602;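 active = viability drop by adding the cancer drug above about 55%, with treated viability meeting a 40% cutoff, limit read from the data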;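 note: viability without doxorubicin minus viability with 2 µM doxorubicin for each compound; larger differential means the compound sensitizes cells more to doxorubicin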
CYP2C9 inh = blocks human cytochrome P450 2C9; CYP2C9 Supersomes, luciferin-H conversion, luminescence; 20% of 96,000 active; inhibition, % at 5 µM;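 active = blocking of liver enzyme CYP2C9 beyond about 50% at 5 µM, limit read from the data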
CYP2C19 inh = blocks human cytochrome P450 2C19 | CYP2C19 Supersomes, luciferin-H EGE luminescence, 30 min | P33261 | inhibition, % at 5 µM | 21% of 96,000 active;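 active = CYP2C19 inhibition above a set limit at 5 µM in the primary screen, cut at about 50% in these data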;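 note: plate controls were negative control wells for no effect and 2.5 mM tranylcypromine positive control for full effect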
Target sequence (P33261 whole entry, looked up): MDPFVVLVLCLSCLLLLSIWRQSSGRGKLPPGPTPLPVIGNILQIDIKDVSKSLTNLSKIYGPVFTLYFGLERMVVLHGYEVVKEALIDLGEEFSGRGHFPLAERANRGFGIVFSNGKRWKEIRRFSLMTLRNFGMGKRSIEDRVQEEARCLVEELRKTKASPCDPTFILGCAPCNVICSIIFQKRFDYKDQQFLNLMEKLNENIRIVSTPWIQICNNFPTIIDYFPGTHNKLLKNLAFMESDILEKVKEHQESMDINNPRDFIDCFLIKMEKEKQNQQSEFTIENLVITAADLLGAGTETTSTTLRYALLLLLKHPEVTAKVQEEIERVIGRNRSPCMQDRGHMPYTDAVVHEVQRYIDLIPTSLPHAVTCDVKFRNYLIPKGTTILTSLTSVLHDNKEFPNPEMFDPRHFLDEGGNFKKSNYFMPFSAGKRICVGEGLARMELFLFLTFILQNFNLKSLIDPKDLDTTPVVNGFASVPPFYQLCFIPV
MRP-1 activ = MRP-1 activation | H69AR cells + doxorubicin, viability rescue, CellTiter-Glo | viability increase, % at 10 µM | 0.61% of 140,000 active;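 active = viability gain under doxorubicin at or above a set limit, the compound median plus 3 SD, cut at about 4.7% in these data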;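 note: MRP-1 overexpressing cells given doxorubicin 25 µM after compound pretreatment; 18-22 h compound pretreatment then 72 h with doxorubicin before readout; 0% = doxorubicin-only wells and 100% = vehicle-treated cells without doxorubicin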
CYP2C9 activ = CYP2C9 (human) activation. P11712. recombinant CYP2C9, luciferin-H conversion, luminescence; active compounds read high; factor 1 = untreated enzyme, 0 = blocked. AID 1024. activation factor at 5 µM. 1.4% of 96,000 active;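 active = activation factor of 2 or more for CYP2C9 at a 5 µM dose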;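 note: 0 = sulfaphenazole-blocked wells and 1 = vehicle-only wells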
CYP2C19 act = cytochrome P450 2C19 (human) activation | P33261 | recombinant CYP2C19, luciferin-H EGE luminescence; active compounds read high; 0 = fully inhibited enzyme, 1 = untreated enzyme | activation factor at 5 µM | 96,000 tested, under 10 active;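 active = activation factor of at least 2 at 5 µM in the primary screen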;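 note: 0 = wells with 2.5 mM tranylcypromine and 1 = vehicle-only wells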
The depositor's hits bear a star. An excerpt weighted towards active compounds, which were near 21% of everything screened.

Results for CCOc1cc(S(=O)(=O)N2CCCCC2)ccc1Cl ?
MRP resist rev: 28; CYP2C9 inh: -148; CYP2C19 inh: 71*; MRP-1 activ: -1; CYP2C9 activ: 2.5*; CYP2C19 act: 0.3

How did COC(=O)NCc1ccc2c(c1)OCO2 do in these assays?
MRP resist rev: 11; CYP2C9 inh: -15; CYP2C19 inh: -2; MRP-1 activ: -1; CYP2C9 activ: 1.2; CYP2C19 act: 1

Results for COc1ccc(/C=C/C(=O)c2ccccc2)cc1Cn1nnc2ccccc21 ?
MRP-1 activ: -6

How did O=C(CCn1cccc1)Nc1ccccc1F do in these assays?
MRP resist rev: 1; CYP2C9 inh: 7; CYP2C19 inh: 22; MRP-1 activ: 1; CYP2C9 activ: 0.9; CYP2C19 act: 0.8

How did Nc1ccc(C(=O)OCC(=O)Nc2ccc([N+](=O)[O-])cc2C(F)(F)F)cc1 do in these assays?
MRP-1 activ: -2

What do the screens show for `C=CCn1c(SCC(=O)NC(=O)NC2CCCC2)nnc1C1CCCCC1`?
MRP-1 activ: -4

Results for N#CCCN(Cc1cccnc1)C(=O)c1sc2cc(F)ccc2c1Cl ?
MRP-1 activ: -2

What do the screens show for `Cc1ccccc1NCc1ccccc1O`?
MRP resist rev: -9; CYP2C9 inh: 25; CYP2C19 inh: 59*; MRP-1 activ: -4; CYP2C9 activ: 0.8; CYP2C19 act: 0.4

What do the screens show for `CCOC(=O)c1ccc(N2CSC3=C(C#N)C(c4cccs4)CC(=O)N3C2)cc1` (stereo not given)?
MRP resist rev: 6; CYP2C9 inh: 94*; CYP2C19 inh: 90*; MRP-1 activ: 0; CYP2C9 activ: 0.1; CYP2C19 act: 0.1

What do the screens show for `COc1ccccc1-c1cc(C(=O)Nc2cccnc2)no1`?
CYP2C9 inh: -109; CYP2C19 inh: 27; MRP-1 activ: -3; CYP2C9 activ: 2.1*; CYP2C19 act: 0.7

How did CCNc1ccc(C2(O)C(=O)c3ccccc3C2=O)cc1 do in these assays?
MRP-1 activ: 2

How did Cc1ccc2c(CN3CCN(S(=O)(=O)c4ccc5c(c4)OCCO5)CC3)cc(=O)oc2c1C do in these assays?
MRP resist rev: -18; CYP2C9 inh: 70*; CYP2C19 inh: 71*; MRP-1 activ: -1; CYP2C9 activ: 0.3; CYP2C19 act: 0.3

How did CC1(C)c2ssc(=S)c2-c2ccccc2N1C(=O)CSC1=NCCS1 do in these assays?
CYP2C9 inh: 31; CYP2C19 inh: 52*; MRP-1 activ: -4; CYP2C9 activ: 0.7; CYP2C19 act: 0.5

Results for CC(NC(=O)Nc1ccccc1)C(c1cccs1)N1CCN(C)CC1 (stereo not given) ?
MRP resist rev: 6; CYP2C9 inh: -3; CYP2C19 inh: -3; MRP-1 activ: -2; CYP2C9 activ: 1; CYP2C19 act: 1

How did COc1ccc(CC(=O)c2ccc(OC)c(OC)c2C)cc1OC do in these assays?
MRP-1 activ: 1

What do the screens show for `Cc1c(C(=O)NCC2CCCO2)cccc1[N+](=O)[O-]` (stereo not given)?
MRP-1 activ: -1

How did O=C(O)C1CC=CCC1C(=O)NCCc1cccc(Cl)c1 (stereo not given) do in these assays?
MRP resist rev: -7; CYP2C9 inh: -10; CYP2C19 inh: 6; MRP-1 activ: -1; CYP2C9 activ: 1.1; CYP2C19 act: 0.9

What do the screens show for `COC(=O)c1cc(OC)c(OC)cc1NC(=O)c1c(-c2ccccc2Cl)noc1C`?
MRP resist rev: -43; CYP2C9 inh: 56*; CYP2C19 inh: 42; MRP-1 activ: -2; CYP2C9 activ: 0.4; CYP2C19 act: 0.6

How did CCc1ccc(-c2csc(NC(=O)Oc3ccccc3)n2)cc1 do in these assays?
MRP-1 activ: 13*

Results for Cc1nc2ccccc2c2c1C(=O)N(Cc1cccnc1)C2=O ?
MRP resist rev: 20; CYP2C9 inh: 46; CYP2C19 inh: 97*; MRP-1 activ: 0; CYP2C9 activ: 0.5; CYP2C19 act: 0

How did CCOC(=O)Nc1sc(C)c(C)c1C(=O)OCC do in these assays?
MRP-1 activ: -1

What do the screens show for `CC(=O)Nc1ccc(S(=O)(=O)NNC(=O)c2sc(=S)n(C)c2C)cc1`?
MRP-1 activ: -3

Results for Cc1ccc(S(=O)(=O)N2CCCN(S(=O)(=O)c3ccc(C(F)(F)F)cc3)CC2)cc1 ?
MRP resist rev: -4; CYP2C9 inh: -149; CYP2C19 inh: 33; MRP-1 activ: -2; CYP2C9 activ: 2.5*; CYP2C19 act: 0.7

How did Cn1ccnc1SCc1cn2cc(Br)ccc2n1 do in these assays?
MRP resist rev: -16; CYP2C9 inh: 2; CYP2C19 inh: 65*; MRP-1 activ: 0; CYP2C9 activ: 1; CYP2C19 act: 0.4

Results for CCN1CCN(C(=O)c2ccc(Cl)c(S(=O)(=O)N3CCOCC3)c2)CC1 ?
MRP resist rev: -4; CYP2C9 inh: 28; CYP2C19 inh: 10; MRP-1 activ: -1; CYP2C9 activ: 0.7; CYP2C19 act: 0.9

Results for CCCc1ccc(OCC(=O)O)cc1 ?
MRP resist rev: 8; CYP2C9 inh: 4; CYP2C19 inh: -3; MRP-1 activ: -1; CYP2C9 activ: 1; CYP2C19 act: 1

How did COc1ccc(CNC(=O)c2cnn3c(C(F)F)cc(C)nc23)cc1 do in these assays?
MRP resist rev: 23; MRP-1 activ: -2

How did O=c1c2ccccc2nc2n1C(CSCc1ccc(Cl)cc1)CS2 (stereo not given) do in these assays?
CYP2C9 inh: 29; CYP2C19 inh: 75*; MRP-1 activ: -1; CYP2C9 activ: 0.7; CYP2C19 act: 0.2

What do the screens show for `CCN(CCCNC(=O)CC(C(=O)N1CCc2ccccc21)n1ccnc1)c1ccccc1` (stereo not given)?
MRP resist rev: 6; CYP2C9 inh: 32; CYP2C19 inh: 94*; MRP-1 activ: -2; CYP2C9 activ: 0.7; CYP2C19 act: 0.1

How did CCN(CC)C(=O)CN1C(=O)C2(OCC(C)(c3ccccc3)CO2)c2ccccc21 (stereo not given) do in these assays?
MRP resist rev: 14; CYP2C9 inh: 77*; CYP2C19 inh: 86*; MRP-1 activ: -2; CYP2C9 activ: 0.2; CYP2C19 act: 0.1

How did COc1cccc(NC(=O)c2ocnc2C)c1 do in these assays?
MRP resist rev: -3; CYP2C9 inh: 8; CYP2C19 inh: 25; MRP-1 activ: -2; CYP2C9 activ: 0.9; CYP2C19 act: 0.8
